Compounds with a hit are over-represented: about 4.8% of the library has one in this group of screens.
DAX1 inh-1 = inhibitors of DAX1 repression of SF-1 activated StAR promoter | AID 652010 | 370,000 compounds, 1.1% hits | inhibition, % at 6.8 µM | HEK293T StAR-luciferase reporter, SF-1/DAX-1 repression relief;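 active means inhibition above the mean over all tested compounds plus 3 SD, cut at about 3.6% in these data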;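 further: higher inhibition means more luminescence from relief of DAX-1 repression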
ssDAF12 agonist = activators of S. stercoralis DAF-12 nuclear receptor; AID 652126; 370,000 compounds, 1% hits; activation, % at 6.8 µM; HEK293 ssDAF-12/GRIP1 lit1-tk-luc reporter, luminescence; % of 3 µM dafachronic acid response;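 active means activation above the mean over all tested compounds plus 3 SD, cut at about 0.9% in these data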
SMARCA2 act = SMARCA2 function activation, primary screen; 370,000 compounds, 1% hits; activation, % at 9.1 µM; MG213 cells, MMTV-luciferase reporter, dexamethasone, overnight; AID 652017; in the data active means activation above about 7.8%
hcDAF-12 act = H. contortus DAF-12 activation, primary screen | activation, % at 6.8 µM | HEK293 hcDAF-12 lit1-tk-luc reporter, luminescence; 0% DMSO, 100% Δ7-dafachronic acid | 370,000 compounds, 1.4% hits | AID 652067;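 active means activation above the mean of all tested compounds plus 3 SD, cut at about 5.5% in these data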
DAX1 inh-2 = inhibits human nuclear receptor DAX1; P51843; HEK293 Gal4-DAX1 luciferase reporter, luminescence; inhibition, % at 6.75 µM; 340,000 compounds, 0.99% hits;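 active means inhibition above the mean over all tested compounds plus 3 SD, cut at about 4.2% in these data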;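 further: inhibition shows as a rise in luminescence from relieved DAX1 repression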
Target sequence (P51843 207-470 limits assumed): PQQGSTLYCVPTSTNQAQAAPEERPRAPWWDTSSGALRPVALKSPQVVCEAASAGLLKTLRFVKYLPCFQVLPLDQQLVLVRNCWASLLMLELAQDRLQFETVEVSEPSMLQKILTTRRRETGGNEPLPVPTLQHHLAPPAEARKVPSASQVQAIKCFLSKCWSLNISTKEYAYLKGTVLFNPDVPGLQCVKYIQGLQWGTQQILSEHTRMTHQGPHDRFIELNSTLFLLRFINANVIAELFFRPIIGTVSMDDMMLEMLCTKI
hgDAF12 agonist = agonists of H. glycines DAF-12 nuclear receptor. HEK293 GAL4-hgDAF12 UAS-luciferase reporter, agonist luminescence; normalized to butyrate control. activation, % at 6.8 µM. 370,000 compounds, 1.8% hits;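 active means activation above a cutoff set at the mean of all screened compounds plus 3 SD, cut at about 10% in these data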
A number is an active result.

What do the screens show for `CN(C)C(=O)c1nc2ccccc2s1`?
DAX1 inh-1: inactive; ssDAF12 agonist: inactive; SMARCA2 act: inactive; hcDAF-12 act: 6.5; DAX1 inh-2: inactive; hgDAF12 agonist: inactive

Results for Cn1cc(Br)c(C(=O)Nc2nccs2)n1 ?
DAX1 inh-1: inactive; ssDAF12 agonist: inactive; SMARCA2 act: inactive; hcDAF-12 act: 5.6; DAX1 inh-2: inactive; hgDAF12 agonist: inactive

How did O=C(Nc1ccc(N2CCOCC2)cc1)c1ccncc1 do in these assays?
DAX1 inh-1: inactive; ssDAF12 agonist: inactive; SMARCA2 act: inactive; hcDAF-12 act: inactive; DAX1 inh-2: inactive; hgDAF12 agonist: inactive

Results for COC(=O)c1cccc2c1NC(=O)C2=O ?
DAX1 inh-1: inactive; ssDAF12 agonist: inactive; SMARCA2 act: inactive; hcDAF-12 act: inactive; DAX1 inh-2: 8.0; hgDAF12 agonist: inactive

What do the screens show for `O=C(COc1ccccc1)Nc1nc2cc3c(cc2s1)OCO3`?
DAX1 inh-1: inactive; ssDAF12 agonist: inactive; SMARCA2 act: inactive; hcDAF-12 act: 6.1; DAX1 inh-2: inactive; hgDAF12 agonist: inactive

Results for C[C@H](CO)N1C[C@H](C)[C@@H](CN(C)C(=O)Nc2ccccc2)OCc2cn(nn2)CCCC1=O ?
DAX1 inh-1: inactive; ssDAF12 agonist: inactive; SMARCA2 act: inactive; hcDAF-12 act: inactive; hgDAF12 agonist: inactive

What do the screens show for `COC(=O)c1cc(=O)n(Cc2ccc(F)cc2)c(=Nc2ccccc2)s1`?
DAX1 inh-1: inactive; ssDAF12 agonist: inactive; SMARCA2 act: inactive; hcDAF-12 act: inactive; DAX1 inh-2: inactive; hgDAF12 agonist: inactive

What do the screens show for `Cc1cc(C)nc(NC(=O)c2ccc(Cl)cc2[N+](=O)[O-])c1`?
DAX1 inh-1: inactive; ssDAF12 agonist: inactive; SMARCA2 act: inactive; hcDAF-12 act: inactive; DAX1 inh-2: inactive; hgDAF12 agonist: inactive

Results for CC1CC1C(=O)OCC(=O)Nc1ccc(N=Nc2ccccc2)cc1 (stereo unspecified) ?
DAX1 inh-1: inactive; ssDAF12 agonist: inactive; SMARCA2 act: inactive; hcDAF-12 act: inactive; DAX1 inh-2: inactive; hgDAF12 agonist: inactive

Results for O=C(N/N=C/c1cc2c(cc1Br)OCO2)c1c[nH]c2ccccc12 ?
DAX1 inh-1: inactive; ssDAF12 agonist: inactive; SMARCA2 act: inactive; hcDAF-12 act: inactive; DAX1 inh-2: 5.4; hgDAF12 agonist: 10.5

What do the screens show for `CC1(C)CC(=O)C2=C(C1)Nc1ccccc1S2`?
DAX1 inh-1: inactive; ssDAF12 agonist: inactive; SMARCA2 act: inactive; hcDAF-12 act: inactive; DAX1 inh-2: inactive; hgDAF12 agonist: inactive

What do the screens show for `Nc1nc(SCc2ccccc2)cc(SCc2ccccc2)n1`?
DAX1 inh-1: inactive; ssDAF12 agonist: inactive; SMARCA2 act: inactive; hcDAF-12 act: inactive; DAX1 inh-2: inactive; hgDAF12 agonist: 12

What do the screens show for `C=CCSc1n[nH]c(-c2ccc(OCCCC)cc2)n1`?
DAX1 inh-1: inactive; ssDAF12 agonist: 0.9; SMARCA2 act: inactive; hcDAF-12 act: inactive; DAX1 inh-2: inactive; hgDAF12 agonist: inactive

Results for Cc1cccc(-n2ncc3c(NCc4ccccc4)ncnc32)c1 ?
DAX1 inh-1: inactive; ssDAF12 agonist: inactive; SMARCA2 act: inactive; hcDAF-12 act: inactive; DAX1 inh-2: inactive; hgDAF12 agonist: 12

What do the screens show for `Cc1ccnc2nc(C(=O)Nc3nc(-c4ccccn4)cs3)nn12`?
DAX1 inh-1: inactive; ssDAF12 agonist: inactive; SMARCA2 act: inactive; hcDAF-12 act: inactive; DAX1 inh-2: 8.3; hgDAF12 agonist: inactive

Results for c1ccc(N2CCN(c3cnccn3)CC2)nc1 ?
DAX1 inh-1: inactive; ssDAF12 agonist: inactive; SMARCA2 act: inactive; hcDAF-12 act: inactive; DAX1 inh-2: inactive; hgDAF12 agonist: inactive

Results for CCCCCC(=O)NC1CCCCN(Cc2ccc(Cl)cc2)C1=O (stereo unspecified) ?
DAX1 inh-1: inactive; ssDAF12 agonist: inactive; SMARCA2 act: inactive; hcDAF-12 act: inactive; hgDAF12 agonist: inactive

How did O=C1CC2c3cc(Br)ccc3CCN2C(=O)CN1Cc1ccccc1 (stereo unspecified) do in these assays?
DAX1 inh-1: inactive; ssDAF12 agonist: inactive; SMARCA2 act: inactive; hcDAF-12 act: inactive; hgDAF12 agonist: inactive

Results for Cc1ccc(CCNC(=O)c2cccc(N3CCCC3=O)c2)cc1 ?
DAX1 inh-2: inactive

How did CCOC(=O)Cn1cc(CN2C(C(=O)OC)CN(Cc3ccc(Cl)cc3)CCS2(=O)=O)nn1 (stereo unspecified) do in these assays?
DAX1 inh-1: inactive; ssDAF12 agonist: inactive; SMARCA2 act: inactive; hcDAF-12 act: inactive; hgDAF12 agonist: inactive

What do the screens show for `CCOC(=O)CN1C(=O)[C@]2(OCCC=C[C@H]2C)c2ccccc21`?
DAX1 inh-1: inactive; ssDAF12 agonist: inactive; SMARCA2 act: inactive; hcDAF-12 act: inactive; hgDAF12 agonist: inactive

What do the screens show for `O=C(CSc1ccccc1)NCCc1ccc(F)cc1`?
DAX1 inh-1: inactive; ssDAF12 agonist: inactive; SMARCA2 act: inactive; hcDAF-12 act: inactive; DAX1 inh-2: inactive; hgDAF12 agonist: inactive

What do the screens show for `Cc1cccc(NC(=O)c2cc3ccccc3oc2=O)c1`?
DAX1 inh-1: inactive; ssDAF12 agonist: inactive; SMARCA2 act: inactive; hcDAF-12 act: inactive; DAX1 inh-2: 4.3; hgDAF12 agonist: 11.0

What do the screens show for `COc1ccc(NC(=O)C(CCCCNC(=O)OC(C)(C)C)NC2(C(=O)NCCc3c[nH]c4ccccc34)CCCCC2)cc1` (stereo unspecified)?
ssDAF12 agonist: inactive; hcDAF-12 act: inactive; hgDAF12 agonist: inactive

How did Nc1cccc2c1C(=O)c1ccc(Cl)cc1C2=O do in these assays?
DAX1 inh-1: 3.7; ssDAF12 agonist: inactive; SMARCA2 act: inactive; hcDAF-12 act: inactive; DAX1 inh-2: inactive; hgDAF12 agonist: inactive

Results for COc1nc(C)ccc1-c1noc(-c2ccccn2)n1 ?
DAX1 inh-2: inactive

How did COc1ccc(-c2c(C(=O)c3ccccc3)[nH]c(N)c2C(=O)NCCc2c[nH]c3ccccc23)cc1 do in these assays?
DAX1 inh-1: inactive; ssDAF12 agonist: inactive; SMARCA2 act: inactive; hcDAF-12 act: inactive; hgDAF12 agonist: 12

Results for NC(=O)C1CCN(C2CC(=O)N(Cc3cccs3)C2=O)CC1 (stereo unspecified) ?
DAX1 inh-1: inactive; ssDAF12 agonist: 1.2; SMARCA2 act: inactive; hcDAF-12 act: inactive; DAX1 inh-2: inactive; hgDAF12 agonist: inactive

Results for CC(C)=CC(=O)NCCc1ccccc1 ?
DAX1 inh-1: inactive; ssDAF12 agonist: inactive; SMARCA2 act: inactive; hcDAF-12 act: inactive; DAX1 inh-2: inactive; hgDAF12 agonist: 11.3

How did Cc1c(C(=O)NCC2CCCO2)oc2ccccc12 (stereo unspecified) do in these assays?
DAX1 inh-1: inactive; ssDAF12 agonist: inactive; SMARCA2 act: inactive; hcDAF-12 act: inactive; DAX1 inh-2: inactive; hgDAF12 agonist: inactive

Results for Cc1cnc(NC(=O)COc2ccccc2)s1 ?
DAX1 inh-1: inactive; ssDAF12 agonist: inactive; SMARCA2 act: inactive; hcDAF-12 act: inactive; DAX1 inh-2: inactive; hgDAF12 agonist: 12

Source: PubChem BioAssay
